# Test results published in PubChem BioAssay (NCATS).
# Records with an inconclusive call do not appear. Where a call stands in place of a potency, no number is given. The source made the active and inactive calls. Calls come from the whole dose curve; as a rule, active = well fitted inhibition curve with a large enough effect; inconclusive = small, poorly fitted or top-dose-only effect; inactive = flat fitted curve, though single readings scatter.
# Tests used:
# Assay in all cases: qHTS profiling for inhibitors of Plasmodium falciparum proliferation (AID 504749); note: nearly all actives have a fitted effect of over 60% in size
# Details in all cases: P. falciparum in erythrocytes, SYBR Green DNA, 72 h; series mostly up to 28.7 µM
# [1] = test system: AA1029
# Outline: (§1)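 Readout was DNA-dye fluorescence from lysed cultures, ex 485/em 535 nm. Parasitized red cells had grown 72 h with compound; data scaled between 0.29 uM artemisinin and DMSO wells and corrected using vehicle-only plates.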
# [2] = test system: AS120
# Outline: as §1
# [3] = test system: ATS189
# Outline: as §1
# [4] = test system: ATS95
# Outline: as §1
# [5] = test system: C2A
# Outline: as §1
# [6] = test system: CP185
# Outline: as §1
# [7] = test system: CP191
# Outline: as §1
# [8] = test system: CP192
# Outline: as §1
# [9] = test system: CP194
# Outline: as §1
# [10] = test system: CP201
# Outline: as §1
# [11] = test system: CP203
# Outline: as §1
# [12] = test system: CP211
# Outline: as §1
# [13] = test system: CP215
# Outline: as §1
# [14] = test system: CP217
# Outline: as §1
# [15] = test system: CP237
# Outline: as §1
# [16] = test system: CP238
# Outline: as §1
# [17] = test system: CP247
# Outline: as §1
# [18] = test system: CP250
# Outline: as §1
# [19] = test system: CP252
# Outline: as §1
# [20] = test system: CP256
# Outline: as §1
# Potency is the fitted concentration of half-maximal effect.
SMILES,Potency [1],Potency [2],Potency [3],Potency [4],Potency [5],Potency [6],Potency [7],Potency [8],Potency [9],Potency [10],Potency [11],Potency [12],Potency [13],Potency [14],Potency [15],Potency [16],Potency [17],Potency [18],Potency [19],Potency [20]
C[C@H]1C[C@H]2[C@@H]3CCC4=CC(=O)C=C[C@]4(C)[C@@]3(F)[C@@H](O)C[C@]2(C)[C@@]1(O)C(=O)CO,inactive,inactive,inactive,inactive,inactive,inactive,inactive,inactive,inactive,inactive,inactive,inactive,inactive,inactive,inactive,inactive,inactive,inactive,inactive,inactive
CCCCCCCC/C=C\CCCCCCCC(=O)O,inactive,inactive,inactive,inactive,inactive,inactive,inactive,inactive,inactive,inactive,–,inactive,inactive,inactive,inactive,inactive,inactive,inactive,inactive,inactive
CCCCCCC(O)C/C=C/CCCCCCCC(=O)O (stereo not given),inactive,inactive,inactive,inactive,inactive,inactive,inactive,inactive,inactive,inactive,inactive,–,inactive,inactive,inactive,inactive,inactive,inactive,inactive,inactive
O=C(O)CCC(=O)C(=O)O,inactive,inactive,inactive,inactive,inactive,inactive,inactive,inactive,inactive,inactive,–,inactive,inactive,inactive,inactive,inactive,inactive,inactive,inactive,inactive
O=C1C(=O)c2ncccc2-c2cccnc21,1 µM (active),708 nM (active),1.41 µM (active),1 µM (active),3.16 µM (active),2.51 µM (active),3.16 µM (active),953 nM (active),1.35 µM (active),1.69 µM (active),1.69 µM (active),1.07 µM (active),1.35 µM (active),1.26 µM (active),1 µM (active),1 µM (active),1.58 µM (active),1.26 µM (active),2.51 µM (active),1 µM (active)
Cc1ccccc1OCC(O)CNCCOc1ccc(C(N)=O)cc1 (stereo not given),inactive,inactive,inactive,inactive,inactive,inactive,inactive,inactive,inactive,inactive,inactive,inactive,inactive,inactive,inactive,inactive,inactive,inactive,inactive,inactive
O=C(O)c1cc(O)c2c(c1)[O][Bi][O]2,inactive,inactive,inactive,inactive,inactive,inactive,inactive,inactive,inactive,inactive,–,inactive,–,inactive,inactive,inactive,inactive,inactive,inactive,inactive
CCCCCCCC(=O)O,inactive,inactive,inactive,inactive,inactive,inactive,inactive,inactive,inactive,inactive,–,inactive,inactive,inactive,inactive,inactive,inactive,inactive,inactive,inactive
CCCCC(C)(O)C/C=C/[C@H]1[C@H](O)CC(=O)[C@@H]1CCCCCCC(=O)OC (stereo not given in full),inactive,inactive,inactive,inactive,inactive,inactive,inactive,inactive,inactive,inactive,–,inactive,–,inactive,inactive,inactive,inactive,inactive,inactive,inactive
Cc1cn([C@H]2C[C@H](O)[C@@H](CO)O2)c(=O)[nH]c1=O,inactive,inactive,inactive,inactive,inactive,inactive,inactive,inactive,inactive,inactive,–,inactive,inactive,inactive,inactive,inactive,inactive,inactive,inactive,inactive
IC(I)I,inactive,inactive,inactive,inactive,inactive,inactive,inactive,–,inactive,inactive,–,inactive,–,inactive,inactive,inactive,inactive,inactive,inactive,inactive
C[C@]12CCC(=O)C=C1CC[C@@H]1[C@@H]2[C@@H](O)C[C@@]2(C)[C@H]1CC[C@]2(O)C(=O)COP(=O)(O)O,inactive,inactive,inactive,inactive,inactive,inactive,inactive,inactive,inactive,inactive,–,inactive,inactive,inactive,inactive,inactive,–,inactive,inactive,inactive
CCCC(=O)Nc1ncnc2c1ncn2C1OC2COP(=O)(O)OC2C1OC(=O)CCC (stereo not given),inactive,inactive,inactive,inactive,inactive,inactive,inactive,inactive,inactive,inactive,–,inactive,inactive,inactive,inactive,inactive,inactive,inactive,inactive,inactive
COC(=O)C1=C(C#N)NC(C)=C(C(=O)OC(C)C)C1c1cccc([N+](=O)[O-])c1 (stereo not given),11.2 µM (active),8910 nM (active),11.2 µM (active),11.2 µM (active),11.2 µM (active),7.94 µM (active),11.2 µM (active),–,12 µM (active),–,7.57 µM (active),9.53 µM (active),–,11.2 µM (active),–,10 µM (active),8.91 µM (active),–,–,7.94 µM (active)
CCCCCCCCCCCCCCCC(=O)OCC(COC(=O)CCCCCCCCCCCCCCC)OC(=O)CCCCCCCCCCCCCCC,inactive,inactive,inactive,inactive,inactive,inactive,inactive,inactive,inactive,inactive,–,inactive,inactive,inactive,inactive,inactive,inactive,inactive,inactive,inactive
Nc1c(Br)cc(Br)cc1CNC1CCC(O)CC1 (stereo not given),inactive,inactive,inactive,inactive,inactive,inactive,inactive,inactive,inactive,inactive,–,inactive,inactive,inactive,–,inactive,inactive,inactive,inactive,inactive
Nc1ncnc2c1ncn2[C@@H]1O[C@H](COP(=O)(O)OP(=O)(O)OP(=O)(O)O)[C@@H](O)[C@H]1O,inactive,inactive,inactive,inactive,inactive,inactive,inactive,inactive,inactive,inactive,–,inactive,inactive,inactive,inactive,inactive,inactive,inactive,inactive,inactive
CC(=O)Oc1c(C)cc(OCC(O)CNC(C)C)c(C)c1C (stereo not given),inactive,inactive,inactive,inactive,inactive,inactive,inactive,inactive,inactive,inactive,–,inactive,inactive,inactive,inactive,inactive,inactive,inactive,inactive,inactive
O=C(COc1ccc(Cl)cc1)OCCNC12CC3CC(CC(C3)C1)C2,inactive,inactive,inactive,inactive,inactive,inactive,inactive,inactive,inactive,inactive,–,inactive,inactive,inactive,–,inactive,inactive,inactive,inactive,inactive
CC(C)N=c1cc2n(-c3ccc(Cl)cc3)c3ccccc3nc-2cc1Nc1ccc(Cl)cc1,inactive,inactive,inactive,inactive,inactive,inactive,inactive,–,inactive,inactive,–,inactive,inactive,inactive,–,inactive,inactive,inactive,inactive,inactive
CCCC(=O)O[C@]1(C(=O)CCl)[C@H](C)C[C@@H]2[C@H]3CCC4=CC(=O)C=C[C@]4(C)[C@@]3(F)C(=O)C[C@@]21C,2.82 µM (active),3160 nM (active),2.82 µM (active),3.55 µM (active),3.55 µM (active),3.16 µM (active),0.891 µM (active),4780 nM (active),3.01 µM (active),3.79 µM (active),–,1.51 µM (active),3.79 µM (active),3.16 µM (active),3.55 µM (active),3.98 µM (active),2 µM (active),1.58 µM (active),3.16 µM (active),0.794 µM (active)
CCN(CC)Cc1cc(Nc2ccnc3cc(Cl)ccc23)ccc1O,0.0631 µM (active),44.7 nM (active),0.141 µM (active),0.0631 µM (active),0.0562 µM (active),0.0631 µM (active),0.0398 µM (active),161 nM (active),0.128 µM (active),0.0907 µM (active),–,0.0642 µM (active),0.128 µM (active),0.112 µM (active),0.0355 µM (active),0.0891 µM (active),0.1 µM (active),0.0178 µM (active),0.1 µM (active),0.0891 µM (active)
C#CCOc1ccc2c(C)cc(=O)oc2c1,inactive,inactive,inactive,inactive,inactive,inactive,inactive,inactive,inactive,inactive,–,inactive,inactive,inactive,inactive,inactive,inactive,inactive,inactive,inactive
Cc1cc(C(=O)NNCc2ccccc2)no1,inactive,inactive,inactive,inactive,inactive,inactive,inactive,inactive,inactive,inactive,–,inactive,inactive,inactive,inactive,inactive,inactive,inactive,inactive,inactive
